Data as given in PubChem BioAssay (NCATS).
Inconclusive results are not listed. Unmarked numbers belong to inactive results. The source made the active and inactive calls. The call rests on the fitted dose curve; in most records, active means well fitted inhibition curve with a large enough effect; inconclusive means small, poorly fitted or top-dose-only effect; inactive means flat fitted curve, though single readings scatter.

test system: CRL-7250; assay: Cytotoxic Profiling of Annotated Libraries Using Quantitative High-Throughput Screening (AID 1296008); conditions: Five cell lines viability, CellTiter-Glo ATP luminescence, 48-72 h; max response: active compounds read low; further: nearly all actives have a fitted effect of over 60% in size
In short: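 Cells exposed to compounds for 48 or 72 hr at 37 degrees Celsius. Viability read as ATP-coupled luminescence with CellTiter-Glo after 10 min at room temperature.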
On the % scale 0 is the no-effect control and ±100 the full control effect.

SMILES	max response	outcome
CC1CCC2C(C)(C)CC(C)(CO)C2(O)C1C(=O)O (centres undefined)	0.69%	
C=C1C[C@@]23CC[C@@H]4[C@](C)(C(=O)O)CCC[C@@]4(C)C2=CC[C@H]1C3	-8.72%	
CCOc1nc2cccc(C(=O)O)c2n1Cc1ccc(-c2ccccc2-c2noc(=O)[nH]2)cc1	4.39%	
C/C=C(\C)C(=O)OC[C@H]1O[C@H](O[C@H]2O[C@H](CO)[C@@H](OC(=O)/C(C)=C/C)[C@H](O)[C@H]2O[C@@H]2O[C@H](CO)[C@@H](O)[C@H](O)[C@H]2O)[C@H](O[C@@H]2O[C@H](CO)[C@@H](O)[C@H](O)[C@H]2O)[C@@H](O)[C@@H]1O	-3.07%	
CCNC(=O)CCC/C=C\C[C@@H]1[C@@H](/C=C/C(O)CCc2ccccc2)[C@@H](O)C[C@@H]1O (some centres undefined)		inactive
C=C(C)C(=O)O[C@H]1C[C@@](C)(OC(C)=O)[C@@]2(O)CC[C@@](C)(O)[C@H](OC(C)=O)[C@@]23OC(=O)C(COC)=C13	3.52%	
CC(=O)O[C@@H]1[C@H]2[C@@H](OC(=O)c3ccccc3)[C@@H](C)C[C@]2(O)[C@H](OC(C)=O)[C@@]2(C)[C@@H]3CC(C)(C)C(=O)[C@]3(OC(C)=O)C[C@@]12C		inactive
C=CC(C)(CC/C=C(\C)CC/C=C(\C)CC(O)/C=C(\C)C(=O)O)O[C@@H]1O[C@H](CO)[C@@H](O)[C@H](O)[C@H]1O[C@@H]1O[C@H](CO)[C@@H](O)[C@H](O)[C@H]1O (some centres undefined)		inactive
C/C=C(\C)C(=O)O[C@@H](C)[C@H]1CC[C@]2(O)C3CCC4C[C@@H](OC5CC(OC)C(OC6CC(OC)C(OC7CC(OC)C(OC8OC(C)C(OC9OC(CO)C(O)C(O)C9O)C(OC)C8O)C(C)O7)C(C)O6)C(C)O5)CC[C@]4(C)C3[C@H](O)[C@@H](O)[C@]12C (some centres undefined)	-8.84%	
CC1(C)CC(=O)N(CCCCN2CCN(c3ncccn3)CC2)C(=O)C1		inactive
C[C@@H]1CC[C@]2(C(=O)O)CC[C@]3(C)C(=CCC4[C@]5(C)C(CC[C@]43C)C(C)(C)[C@@H](O)[C@H](O)[C@@H]5O)C2[C@]1(C)O (some centres undefined)	-2.7%	
O=C(COc1ccc(Cl)cc1)NC1CCC(NC(=O)COc2ccc(Cl)cc2)CC1 (centres undefined)	2.66%	
O=C(O)CCc1cccc(O[C@@H]2O[C@H](CO)[C@@H](O)[C@H](O)[C@H]2O)c1O		inactive
OC[C@H]1O[C@@H](OC(CCCCc2ccc(O)cc2)CCc2ccc(O)cc2)[C@H](O[C@@H]2OC[C@](O)(CO)[C@H]2O)[C@@H](O)[C@@H]1O (some centres undefined)	3.53%	
COc1cc2c(cc1OC)CN(C(=O)[C@@H](NCc1ccncc1)C(C)(C)C)CC2		inactive
COc1ccc(/C=C/C(=O)O[C@@H]2[C@@H](O)[C@H](C)O[C@@H](OC3C4C=COC(O[C@@H]5O[C@H](CO)[C@@H](O)[C@H](O)[C@H]5O)C4C4(CO)OC34)[C@@H]2O)cc1OC (some centres undefined)	0.628%	
CC(=O)OCC1=C[C@H](O)[C@@H]2C(C(=O)O)=CO[C@@H](O[C@@H]3O[C@H](CO)[C@@H](O)[C@H](O)[C@H]3O)[C@H]12		inactive

SMILES	max response	outcome
COC(=O)[C@@]1(O)C=CC[C@@H]2[C@@]3(C)C[C@@H](c4ccoc4)OC(=O)[C@H]3CC[C@]21C		inactive
O=C(NCC(=O)N1CC[C@H](NC2CCC(O)(c3ccc(-c4ncccn4)cn3)CC2)C1)c1cccc(C(F)(F)F)c1 (some centres undefined)	-2.44%	
CC1=CC(=O)C2C(C)(C)CCCC2(C)C12CCC1(COC(=O)C1)O2 (centres undefined)	-1.45%	
CC(C)(O)C1CCC2(C)C3C(O)C4C(C13)C42CO (centres undefined)		inactive
C[C@@H]1CC[C@]2(C)C(C[C@@H](O)[C@H](O)[C@]23CO3)[C@@]1(C)CCc1ccoc1 (some centres undefined)		inactive
O=C(O)C[C@H]1CCC(=O)[C@@H]1C/C=C\CCOC1OC(CO)C(O)C(O)C1O (some centres undefined)	-7.42%	
C=CCc1ccc(O[C@@H]2O[C@H](CO)[C@@H](O)[C@H](O)[C@H]2O)c(OC)c1	-5.9%	
CC1OC(OC2C(O)C(C(=O)O)OC(OC3CCC4(C)C(CCC5(C)C4C=CC4=C6CC(C)(C)CC(O)C6(C)CCC45C)C3(C)C)C2OC2OCC(O)C(O)C2O)C(O)C(O)C1O (centres undefined)	-1.54%	
C[C@H]1[C@H](C)CC[C@]2(C(=O)O)CC[C@]3(C)C(=CC[C@@H]4[C@@]5(C)C[C@@H](O)[C@H](O)[C@@](C)(CO)[C@@H]5CC[C@]43C)[C@H]12	0.188%	
CC(C)C1=CC2=CCC3[C@](C)(CCC[C@@]3(C)C(=O)O)C2CC1O (some centres undefined)	-2.15%	
C[C@@H]1O[C@@H](O[C@H]2[C@H](O)[C@@H](C(=O)O)O[C@@H](O[C@H]3CC[C@@]4(C)C(CC[C@]5(C)C4CC=C4C6CC(C)(C)CC[C@]6(C(=O)O)CC[C@]45C)C3(C)C)[C@@H]2O[C@@H]2O[C@H](CO)[C@@H](O)[C@H](O)[C@H]2O)[C@H](O)[C@H](O)[C@H]1O (some centres undefined)		inactive
O=S(=O)(NC1CCNCC1)c1cc(S(=O)(=O)c2ccccc2)ccc1C(F)(F)F	1.06%	
CC(=O)O[C@H]1[C@H](C)[C@@H](O)[C@H]2[C@@H]1C=C(C(=O)O)[C@H]1C[C@@H]3[C@H]([C@H]21)[C@H]1C(=O)O[C@@H]2CC[C@@]3(C)O[C@]1(O)[C@@H]2C	-0.589%	
C/C=C(\C)C(=O)O[C@H]1[C@H](O)[C@]2(COC(C)=O)[C@H](O)C[C@]3(C)C(=CCC4[C@@]5(C)CC[C@H](O[C@@H]6O[C@H](C(=O)O)[C@@H](O[C@@H]7O[C@H](CO)[C@@H](O)[C@H](O)[C@H]7O)[C@H](O)[C@H]6O[C@@H]6O[C@H](CO)[C@@H](O)[C@H](O)[C@H]6O)[C@](C)(CO)C5CC[C@]43C)[C@@H]2CC1(C)C (some centres undefined)	-9.07%	
COc1cc(C2Oc3c(OC)cc(CCCO[C@@H]4O[C@H](CO)[C@@H](O)[C@H](O)[C@H]4O)cc3C2CO)ccc1O (some centres undefined)	-0.0218%	
CC1=C(C)C(=O)OC(C(C)C2C(O)CC3C4C5OC5C5(O)CC(OC6OC(CO)C(O)C(O)C6O)CC(O)C5(C)C4CCC32C)C1 (centres undefined)		inactive
CC(C)c1cc2c(c(O)c1O[C@@H]1O[C@H](CO)[C@@H](O)[C@H](O)[C@H]1O)CC1(O)CCC(O)C(C)(C)C1CC2 (some centres undefined)		inactive
